# Reference: PubChem BioAssay (Tox21)
# Values joined by “and” are separate entries in the source; they are usually repeats but may differ in a detail not shown here. Equal entries are not always repeated. Records with an inconclusive call do not appear. Where a call stands in place of a potency, no number is given. Active and inactive are the calls of the source. Calls come from the whole dose curve; as a rule, active = well fitted activation curve with a large enough effect in the repeat runs; inconclusive = weak or mixed curves; inactive = flat fitted curve, though single readings scatter.
# Assay: A CellTox Green Cytotoxicity Assay to monitor cytotoxicity in HepG2 cells - 0 hour (AID 1224882); note: nearly all actives have a fitted effect of over 35% in size
# Conditions: CellTox Green fluorescence; series mostly up to 76.8 µM
# Outline: (§1)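 First, HepG2 cells (600/well) mixed with reagent were plated; second, after 5 h at 37 C they received compounds via pintool; third, fluorescence was measured at 0 h through 40 h at 8 h intervals.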
row,SMILES,Potency
1,C=CC(C)(CCC=C(C)C)OC(=O)c1ccccc1N (stereo not drawn),inactive
2,O=C(N/N=C/c1ccc([N+](=O)[O-])o1)c1cc([N+](=O)[O-])cc([N+](=O)[O-])c1O,inactive
3,CC(O)CN1CCN(CC(=O)[O-])CCN(CC(=O)[O-])CCN(CC(=O)[O-])CC1.[Gd+3] (stereo not drawn),inactive
4,CCc1cnc(C2=NC(C)(C(C)C)C(=O)N2)c(C(=O)O)c1 (stereo not drawn),inactive
5,CCOP(=O)(SC(C)CC)N1CCSC1=O (stereo not drawn),inactive
6,CCCCCCCCn1sccc1=O,inactive
7,C1CS1,inactive
8,CN(C)c1ccc(N=O)cc1,inactive
9,CC(C)(C)NCC(O)c1cc(Cl)c(N)c(C(F)(F)F)c1 (stereo not drawn),inactive
10,Cc1ncc(C[n+]2csc(CCO)c2C)c(N)n1,inactive
11,CCC1CCC(=O)O1 (stereo not drawn),inactive
12,CC1(C)CC(=O)CC(C)(C)N1[O],inactive
13,O=C(O)C(Cl)(Cl)Br,inactive
14,CC1(C)[C@H](C(=O)O[C@H](C#N)c2cccc(Oc3ccccc3)c2)[C@@H]1C=C(Br)Br,inactive
15,Nc1ccccc1C(=O)OCCc1ccccc1,inactive
16,CN1CC[C@]23c4c5ccc(O)c4O[C@H]2[C@@H](O)CC[C@H]3[C@H]1C5,inactive
17,C[C@H]1O[C@H](OC2[C@@H](O)[C@@H](O)C(O)[C@H](O)[C@H]2O)[C@@H](N)C[C@@H]1N=C(N)C(=O)O (stereo partly drawn),inactive
18,CC(C)c1ccc(OP(=O)(Oc2ccc(C(C)C)cc2)Oc2ccc(C(C)C)cc2)cc1,inactive
19,CCOP(=O)(O)C(N)=O,inactive
20,SCc1ccccc1,inactive

row,SMILES,Potency
1,N#CC1(N=NC2(C#N)CCCCC2)CCCCC1,inactive
2,CC(C)(C)OOC(C)(C)CCC(C)(C)OOC(C)(C)C,inactive
3,CC(C)(C#N)C(C)(C)C#N,inactive
4,CCCCNC(=O)OCC#CI,inactive
5,Cc1cnc(C2=NC(C)(C(C)C)C(=O)N2)c(C(=O)O)c1 (stereo not drawn),inactive
6,O=C(N[C@H]1CN2CCC1CC2)c1ccc2c(c1)OCCO2,inactive
7,O=C1NC(=O)C(=O)C(=O)N1,inactive
8,Cc1ccc(N)c(C)c1,inactive
9,CCOP(=S)(S)OCC,inactive
10,CCC[N+](CCC)(CCC)CCC,inactive
11,C=CCOCC1CO1 (stereo not drawn),inactive
12,CN1C[C@H](C(=O)N[C@]2(C)O[C@@]3(O)[C@@H]4CCCN4C(=O)[C@H](Cc4ccccc4)N3C2=O)C=C2c3cccc4[nH]cc(c34)C[C@H]21,inactive
13,COC(=O)C1(O)c2ccccc2-c2ccccc21,inactive
14,CNC(=O)Oc1cccc(N=CN(C)C)c1,inactive
15,Cc1cccc(C)c1NC1=NCCCS1,inactive
16,CC(CC(C(N)=O)(c1ccccc1)c1ccccc1)N(C)C (stereo not drawn),inactive
17,COC1=CC(=O)O[C@@H](/C=C/c2ccc3c(c2)OCO3)C1,inactive
18,CCOC(=O)C1OC1(C)c1ccccc1 (stereo not drawn),inactive
19,c1ccc2c(c1)-c1cccc3cccc-2c13,inactive

# Assay: A CellTox Green Cytotoxicity Assay to monitor cytotoxicity in HepG2 cells - 32 hour (AID 1224883); note: nearly all actives have a fitted effect of over 50% in size; note: potency is the fitted concentration of half-maximal effect
# Conditions: CellTox Green fluorescence; series mostly up to 76.8 µM
# Outline: as §1
row,SMILES,Potency
1,C=CC(C)(CCC=C(C)C)OC(=O)c1ccccc1N (stereo not drawn),inactive
2,O=C(N/N=C/c1ccc([N+](=O)[O-])o1)c1cc([N+](=O)[O-])cc([N+](=O)[O-])c1O,inactive
3,CC(O)CN1CCN(CC(=O)[O-])CCN(CC(=O)[O-])CCN(CC(=O)[O-])CC1.[Gd+3] (stereo not drawn),inactive
4,CCc1cnc(C2=NC(C)(C(C)C)C(=O)N2)c(C(=O)O)c1 (stereo not drawn),inactive
5,CCOP(=O)(SC(C)CC)N1CCSC1=O (stereo not drawn),inactive
6,CCCCCCCCn1sccc1=O,43.7 µM (active) and 22.9 µM (active)
7,C1CS1,inactive
8,CN(C)c1ccc(N=O)cc1,39 µM (active)
9,CC(C)(C)NCC(O)c1cc(Cl)c(N)c(C(F)(F)F)c1 (stereo not drawn),inactive
10,Cc1ncc(C[n+]2csc(CCO)c2C)c(N)n1,inactive
11,CCC1CCC(=O)O1 (stereo not drawn),inactive
12,CC1(C)CC(=O)CC(C)(C)N1[O],inactive
13,O=C(O)C(Cl)(Cl)Br,inactive
14,CC1(C)[C@H](C(=O)O[C@H](C#N)c2cccc(Oc3ccccc3)c2)[C@@H]1C=C(Br)Br,inactive
15,Nc1ccccc1C(=O)OCCc1ccccc1,21.9 µM (active)
16,CN1CC[C@]23c4c5ccc(O)c4O[C@H]2[C@@H](O)CC[C@H]3[C@H]1C5,inactive
17,C[C@H]1O[C@H](OC2[C@@H](O)[C@@H](O)C(O)[C@H](O)[C@H]2O)[C@@H](N)C[C@@H]1N=C(N)C(=O)O (stereo partly drawn),inactive
18,CC(C)c1ccc(OP(=O)(Oc2ccc(C(C)C)cc2)Oc2ccc(C(C)C)cc2)cc1,inactive
19,CCOP(=O)(O)C(N)=O,inactive
20,SCc1ccccc1,inactive

row,SMILES,Potency
1,N#CC1(N=NC2(C#N)CCCCC2)CCCCC1,inactive
2,CC(C)(C)OOC(C)(C)CCC(C)(C)OOC(C)(C)C,inactive
3,CC(C)(C#N)C(C)(C)C#N,inactive
4,CCCCNC(=O)OCC#CI,54.9 µM (active)
5,Cc1cnc(C2=NC(C)(C(C)C)C(=O)N2)c(C(=O)O)c1 (stereo not drawn),inactive
6,O=C(N[C@H]1CN2CCC1CC2)c1ccc2c(c1)OCCO2,inactive
7,O=C1NC(=O)C(=O)C(=O)N1,inactive
8,Cc1ccc(N)c(C)c1,inactive
9,CCOP(=S)(S)OCC,inactive
10,CCC[N+](CCC)(CCC)CCC,inactive
11,C=CCOCC1CO1 (stereo not drawn),inactive
12,CN1C[C@H](C(=O)N[C@]2(C)O[C@@]3(O)[C@@H]4CCCN4C(=O)[C@H](Cc4ccccc4)N3C2=O)C=C2c3cccc4[nH]cc(c34)C[C@H]21,inactive
13,COC(=O)C1(O)c2ccccc2-c2ccccc21,inactive
14,CNC(=O)Oc1cccc(N=CN(C)C)c1,inactive
15,Cc1cccc(C)c1NC1=NCCCS1,inactive
16,CC(CC(C(N)=O)(c1ccccc1)c1ccccc1)N(C)C (stereo not drawn),inactive
17,COC1=CC(=O)O[C@@H](/C=C/c2ccc3c(c2)OCO3)C1,inactive
18,CCOC(=O)C1OC1(C)c1ccccc1 (stereo not drawn),inactive
19,c1ccc2c(c1)-c1cccc3cccc-2c13,inactive
